This is a sample that favours compounds with a hit; in the whole collection about 12% have one here.
NS1 function inh: blocks influenza NS1 protein function | 0.4% of 270,000 active | Potency, µM (highest dose often 46.1 µM), for inactives: at the top dose activity, positive = more growth | AID 2326; calls by dose curve; also: actives are rising curves; nearly all actives have a fitted effect of over 50% in size
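Growth recovery, yeast-based: influenza A NS1 expressed in S. cerevisiae causes slow growth, and suppressors are detected by OD600. The parent strain without NS1 is used as positive control.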
HCV inhibitor: inhibitors of hepatitis C virus infection. Potency, µM (doses to about 41.8 µM), for inactives: at the top dose activity change, negative = inhibition, usual class: inhibitors. AID 651820. Huh7.5.1 HCVcc-Cre infection, luciferase reporter, 44 h. 3.4% of 340,000 active; also: % is scaled to controls: 0 for no effect and ±100 for the full control effect
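Infectious HCV cell culture screen: compound-treated cells (1,000/well, pre-plated 4 h) are infected with HCVcc-Cre at roughly 0.5 moi and grown 44 h. Infection is quantified by luciferase signal after 15 min substrate incubation at room temperature.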
Pf growth 48h: inhibits P. falciparum growth in the first generation, 48 h | P. falciparum luciferase growth in erythrocytes, 48 h | Potency, µM (top dose mostly 28.7 µM), inactives show at the highest dose activity change, negative = inhibition, most hits filed as inhibitors | 5.9% of 310,000 active; also: % is scaled to controls: 0 for no effect and ±100 for the full control effect
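Erythrocytes infected with P. falciparum carrying an integrated firefly luciferase reporter (2% hematocrit, 0.1% parasitemia final) were exposed to compounds in RPMI 1640 with 0.5% Albumax at 37 C, 5% CO2. Growth inhibition was scored as reduced luminescence.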
Pf growth 96h: P. falciparum growth inhibition at 96 hours | Potency, µM (titrated, usually from 28.7 µM), without a hit: at the highest dose activity change, negative = inhibition, hits mostly inhibitors | P. falciparum luciferase reporter growth, 96 h | 6.9% of 320,000 active; also: % is scaled to controls: 0 for no effect and ±100 for the full control effect
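Parasite growth measured via integrated firefly luciferase reporter in P. falciparum. Infected erythrocytes at 2% hematocrit, 0.05% parasitemia final were treated 96 hours at 37 C under 5% CO2, and luminescence was read.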
AMA1-RON2 inh: disrupts binding of P. falciparum AMA1 to RON2; Potency, µM (top dose mostly 58.2 µM), inactives show at the highest dose activity change, negative = inhibition, most hits filed as inhibitors; AID 720542; AlphaScreen AMA1-biotinylated RON2 peptide binding; 0.2% of 360,000 active;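 also: 0% = vehicle wells and -100% = peptide control; nearly all actives have a fitted effect of over 45% in size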
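AMA1 (3D7) with his tag at 25 nM final met compounds first, then biotinylated RON2 peptide at 25 nM; detection used donor plus acceptor beads, 10 µg/mL apiece, read by AlphaScreen after 30 min at room temperature.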
SARS PLP yeast: inhibitors of SARS-CoV papain-like protease in yeast. S. cerevisiae expressing SARS-CoV PLpro, growth rescue. Potency, µM (series often up to 32.9 µM), inactives show at the top dose activity, positive = growth rescue, usual class: activators. 0.19% of 330,000 active. AID 485353; calls by dose curve; also: 0% is about no effect; nearly all actives have a fitted effect of over 55% in size
* marks the source's active call; other numbers are inactive results; ? = inconclusive; / = no result shown; ! = not confirmed by another sample; [ ] = remark or other dose. Unless noted, calls follow the shape of the dose curve; as a rule, active = well fitted curve in the direction sought with a large enough effect; inconclusive = small, poorly fitted or top-dose-only effect, or another doubt; inactive = no such curve, though single readings can be large; an effect the other way counts as inactive or inconclusive. Potency is read from the fitted curve at half-maximal effect.

SMILES | NS1 function inh | HCV inhibitor | Pf growth 48h | Pf growth 96h | AMA1-RON2 inh | SARS PLP yeast
Cc1ccc(Cl)cc1NC(=S)N(CCN(C)C)C(C)c1ccccn1 (stereo not given) | / | -13.0% | -6.7% | 44.4% | 87.0% | -2.7%
CCN1C(=O)NC(=O)/C(=C\c2cn(CC(=O)N3CCCCC3C)c3ccccc23)C1=O (stereo not given) | 15.2% | 7.6% | -8.7% | 6.57µM* | 15.9% | 11.7%
COc1ccc2c(c1)C1(Nc3ccccc3-c3nc4ccccc4n31)C(=O)N2 (stereo not given) | -40.9% | 11.4% | 0.415µM* | / | -3.7% | 26.6%
COc1ccccc1NC(=O)CSc1nnc(-c2ccccn2)n1Cc1ccco1 | -10.0% | -7.8% | ? | 11.7µM* | 1.2% | 11.5%
O=C(NCCc1cccs1)C(c1ccccc1)c1ccccc1 | -21.2% | 7.9% | -34.6% | 11.7µM* | 0.8% | 6.5%
O=C1C(=O)N(Cc2cccs2)c2ccccc21 | -83.2% | 22.3% | 3.0% | -3.1% | -2.3% | -28.3%
CC(C)c1ccc(-c2csc3nc[nH]c(=O)c23)cc1 | -30.6% | -21.2% | 48.0% | 53.8% | -9.6% | -2.4%
CSc1ccc(S(=O)(=O)NCC(=O)OCC(=O)N2CCC(C)CC2)cc1[N+](=O)[O-] | / | 5.7% | ? | 1.3% | 1.0% | -4.2%
COc1cccc(OC)c1OCC(O)CN1CCN(c2ccccc2F)CC1 (stereo not given) | 3.9% | 1.5% | -11.6% | 4.65µM* | 8.9% | 1.1%
COc1ccc(NC2CCCN(C(=O)CCCn3cncn3)C2)cc1OC (stereo not given) | -1.8% | 7.2% | -3.5% | 2.62µM* | -4.3% | -2.1%
C#CC[N+]1(CC#Cc2ccccc2)CCCC1 | 9.0% | -9.6% | 3.29µM* | 49.5% | -1.8% | 2.0%
CCc1c(C)nc(SC(C(=O)O)c2ccccc2)c(C#N)c1C (stereo not given) | 5.6% | 38.5% | 35.2% | ? | -1.1% | -2.1%
COC(=O)c1cc(S(=O)(=O)N2CCN(c3cccc(Cl)c3)CC2)c[nH]1 | 6.6% | ? | 14.9% | ? | 0.0% | 0.3%
CC(=O)n1cc([C@H]2C=C(C(=O)NCc3ccccc3)O[C@@H](OCCCCO)C2)c2ccccc21 | 7.4% | -19.9% | 5.86µM* | ? | 6.4% | -0.5%
COc1ccc2ccccc2c1CNCc1ccc(C)cc1 | -9.6% | ? | ? | ? | -21.5% | 16.8%
OCCC1CN(Cc2cc(F)ccc2-n2cccn2)CCN1Cc1ccc(F)cc1 (stereo not given) | 0.3% | -20.5% | -4.2% | 12.8% | 23.6% | 1.0%
CC(C)Nc1cc(C(C)(C)C)nc2c(-c3ccccc3)cnn12 | 1.1% | ? | ? | 13.1µM* | 32.1% | -0.5%
CCOC(=O)c1sc2nc(CC(=O)OC)nc(NCc3ccc(Cl)cc3)c2c1C | -0.5% | 5.62µM* | / | ? | 0.8% | 9.0%
Cc1ccc(Cc2c(-c3cccc(Cl)c3)nc3c(C)cc(Br)cn23)cc1 | / | / | / | / | -0.4% | /
O=C1CC(c2ccc(F)cc2)Cc2nc(N3CCc4ccccc43)ncc21 (stereo not given) | 7.08µM* | / | 22.5% | 20.8% | / | 2.2%
CC1(O)C[C@]2(C)N(O)C3CCCC[C@@H]3N2O1 (stereo not given in full) | -8.8% | 5.3% | ? | 60.4% | 7.7% | 3.1%
O=C(Cc1cc(=O)[nH][nH]1)N/N=C/C(Cl)=C/c1ccccc1 | 17.9% | 16.7% | 1.17µM*! | 62.1% | 9.8% | 12.4%
CCCC12CN3CC(CCC)(CN(C1)C3c1ccccn1)C2=O (stereo not given) | 0.8% | 7.0% | 9.28µM* | / | -4.6% | 1.5%
COc1cc(N)c(Cl)cc1C(=O)OCC(=O)NCC1CCCCC1 | / | 10µM* | / | / | 20.3% | -2.4%
CC1(C)CC(=O)C([N+](=O)[O-])=C(NCCCC(=O)O)C1 | -2.3% | 27.1% | 17.1% | 0.1% | 8.9% | -13.7%
SMILES | NS1 function inh | HCV inhibitor | Pf growth 48h | Pf growth 96h | AMA1-RON2 inh | SARS PLP yeast
C=CCn1c(O)c(C(C)=NC(C)c2ccccc2)c(=O)[nH]c1=O (stereo not given) | -3.7% | -14.7% | -1.2% | -5.2% | 12.0% | -1.1%
Cc1nn(C(=O)Cn2ccc([N+](=O)[O-])n2)c(C)c1Cl | 3.3% | -1.7% | -15.5% | ? | -10.4% | -2.8%
CC1(C)Cc2ccccc2C(/C(=N\Nc2cccc(Cl)c2)C(N)=O)=N1 | 2.4% | ? | 5.86µM* | 9.3% | ? | -92.0%
Cn1cc(C(=O)NCC2COc3ccccc3O2)c(=O)c2cc(S(=O)(=O)N3CCCCC3)ccc21 (stereo not given) | 12.8% | 2.1% | 11.7µM* | / | -17.1% | 14.2%
CC1(c2ccncc2)Nc2ccccc2-c2nc3ccccc3n21 (stereo not given) | -47.2% | -7.2% | 3.29µM* | 2.62µM* | 9.5% | -10.9%
O=C(c1nnsc1S(=O)c1ccc(Cl)cc1)N1CCOCC1 (stereo not given) | / | ? | 16.5µM* | -6.3% | -4.6% | -24.3%
CC(C)OC(=O)c1ccc(NCc2cc(O)ccc2O)cc1 | / | 3.55µM* | / | / | -15.6% | /
COC(=O)c1ccc(CCc2cc(O)ccc2O)cc1 | 11.1% | 3.98µM* | / | / | -2.7% | /
COc1ccc(CCNC(=O)CSc2cn(Cc3ccccc3)c3ccccc23)cc1OC | 17.2% | 11.2µM* | ? | ? | -2.2% | 5.6%
CCN(C(=O)COC(=O)c1cccnc1Nc1ccccc1F)C1CCS(=O)(=O)C1 (stereo not given) | -8.1% | -10.6% | 152.8% | 159.0% | -5.4%[2.32 µM] | -3.4%
CCOC(=O)c1ccc(Nc2cc(C)nc(-c3ccccc3O)n2)cc1 | 2.2% | ? | ? | 71.2% | 6.9% | -1.5%
CCOC(=O)c1c(C)n(CCN2CCN(C)CC2)c2ccc(OC)cc12 | -1.4% | ? | ? | 3.7µM* | -23.8% | -2.4%
CCCN1CCCC2Cc3[nH]ncc3CC21 (stereo not given) | -12.1% | / | / | / | / | /
Cc1ccc(/C=N/NC(=O)CSc2nc3ccccc3[nH]2)o1 | 4.2% | 6.6% | -8.2% | ? | -6.5% | 0.7%
Clc1ccc2c(N3CCCC3)ccnc2c1 | 2.0% | ? | 3.7µM* | / | -11.8% | -0.4%
Cc1ccc(-c2nc(CCNC(=O)c3ccco3)cs2)cc1 | / | 10µM* | ? | ? | -2.1% | 3.6%
